33 molecules from PubChem BioAssay AID463173 (ICCB-Longwood Screening Facility, Harvard Medical School, 2010) can be followed below.

Out of some 52,000 compounds screened, about 4,300 (8.3%) were called active. Shown is part of a subset that was picked to be rich in actives. Unmarked numbers belong to inactive results. Cut-off read from the data, not from the text of the source: active = survival mostly below about 52% (no sharp cut-off); inactive = mostly above about 56%.

For this experiment, the system named is DeltatarO mutant. In words: growth inhibition of S. aureus wild type versus tarO mutant, primary screen, teichoic acid synthesis inhibitors, RN4220, OD600 (AID 463173). The note with it: OD600, 18 h, stronger effect = lower value, concentration not given here.
For the molecule `O=S1(=O)N(Cc2ccccc2)CCCN1Cc1ccc(F)cc1Cl`, the survival was 87%. In the case of `O=C(CN1C(=O)CN=C(c2ccccc2)c2ccccc21)Nc1cccc(C(F)(F)F)c1` it was 57%; in that of `Cc1ccc(Cl)cc1NC(=O)N(Cc1ccc2c(c1)OCO2)C1CCN(Cc2ccccc2)CC1`, 55%.

Regarding `O=C(Nc1ccc(F)c([N+](=O)[O-])c1)c1cccn(Cc2ccccc2)c1=O`, the survival was 115%. In the case of `CN1C(=O)C(Cc2nc3ccccc3c(=O)n2-c2ccccc2)c2ccccc21` (stereo not drawn) it was 85%; in that of `Cc1cc(-n2c(/C=C/c3cccs3)nc3ccccc3c2=O)ccc1Br`, 104%; in that of `O=C(COc1ccccc1Cl)N1CCN(CCc2ccccn2)CC1`, 110%. The value for `Cc1ccc(-n2c(/C=C/c3cccc(C(F)(F)F)c3)nc3ccccc3c2=O)cc1` was 72%; that for `COc1ccc(C=C2C(=O)NC(=S)NC2=O)cc1` was 96%; that for `CCc1ccccc1NC(=O)c1cccn(Cc2ccccc2F)c1=O` was 47% (active). Take `CCN(CC)C(=O)c1ccc(NC(=O)CCn2nc(-c3ccc(Cl)cc3)c3ccccc3c2=O)cc1`: the survival is 47% (active). With `CC(=O)Nc1c(O)[nH]c(=S)[nH]c1=O`, the survival is 103%. As to `Nc1c(C(=O)Nc2ccc(Cl)cc2)sc2nc3c(cc12)N1CCC3CC1`, the survival is 55%.

With `O=c1cccc2n1CC1CC2CN(c2nc(Cl)nc(Cl)n2)C1` (stereo not drawn), the survival was 80%. Take `COc1cccc(NC(=O)Cn2cc(C(=O)c3ccccc3)c3ccccc32)c1`: the survival was 47%. For `Cc1cccc(Cn2cccc(C(=O)Nc3nc4ccccc4s3)c2=O)c1`, the survival is 122%. In the case of `Cc1c(C(c2ccc(O)cc2)c2c(O)c3ccccc3oc2=O)c(=O)n(-c2ccccc2)n1C` (stereo not drawn) it was 47% (active).

Turning to `O=C(Nc1ccon1)c1cccn(Cc2cccc([N+](=O)[O-])c2)c1=O`, the survival is 102%. `COc1cc(/C=C/c2nc3ccccc3c(=O)n2-c2ccc(Br)c(C)c2)ccc1O`: the survival was 71%.

Consider `Cc1ccccc1-n1nc(C)c2c1NC(=O)CSC2c1ccccc1C(F)(F)F` (stereo not drawn), for which the survival was 39% (active).

As to `Cc1cc(OCC(=O)N2CCN(CCc3ccncc3)CC2)cc(C)c1Cl`, the survival is 57% (active). For `OC1(c2cccc(F)c2)CC2CCC(C1)N2Cc1nnnn1CCc1ccccc1` (stereo not drawn), the survival is 85%. With `Cc1ccccc1-n1c(/C=C/c2ccccc2F)nc2ccccc2c1=O`, the survival was 5% (active). In the case of `CC(C)Cc1nc2cccnc2n1C1CCNCC1` it was 120%; in that of `Cc1ccc(-n2c(/C=C\c3ccc(F)cc3)nc3ccccc3c2=O)cc1Cl`, 90%. Regarding `Cc1cccc(CSc2nc3c(cc2C#N)CN(C)CC3)c1`, the survival is 101%. Regarding `CCOc1ccc(CN2C(=O)c3ccccc3Sc3ccc(C(=O)N4CCC5(CC4)OCCO5)cc32)cc1`, the survival is 74%. Turning to `Nc1c(C(=O)Nc2cccc(Br)c2)sc2nc3c(cc12)N1CCC3CC1`, the survival was 40% (active). On to `Cc1ccc2c(c1)C(Cc1nc3ccccc3c(=O)n1-c1ccc(Br)cc1)C(=O)N2` (stereo not drawn), for which the survival was 73%. In the case of `Cc1cccc(-n2c(/C=C/c3cccc4ccccc34)nc3ccccc3c2=O)c1` it was 94%. In the case of `CCCCc1nc2ccccc2c(=O)n1-c1cccc(OC)c1` it was 119%. As for `CCOc1ccccc1CN(CCc1ccc2c(c1)OCO2)Cc1ccc(CC)cc1`, the survival was 111%. On to `O=c1cccc2n1CC1CC2CN(c2ncnc3c2cnn3-c2ccc(Cl)cc2)C1` (stereo not drawn), for which the survival was 52%.
